Experimental data: PubChem BioAssay (NCATS)
Where “and” joins values, the source holds several entries; their conditions need not be identical. Equal entries are not always repeated. Inconclusive results are not listed. Calls of active or inactive are those of the source. Unless noted, the call rests on the fitted dose curve; in most records, active means well fitted curve in the direction sought with a large enough effect; inconclusive means small, poorly fitted or top-dose-only effect, or another doubt; inactive means no such curve, though single readings can be large; an effect the other way counts as inactive or inconclusive.

Columns and labels:
[1] = Cell Viability - HepG2 (AID 433; calls by dose curve;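 further: potency means the concentration at half of the fitted maximal effect; cells exposed to compound for 40 hours; potency for ATP loss meaning cytotoxicity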); details: qHTS
Method in brief: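 In this qHTS format, a 40 h, 37 °C compound incubation of HepG2 cells in complete medium precedes a 20 min CellTiter-Glo step at room temperature. Tamoxifen and doxorubicin serve as positive controls; Hill-equation fits yield AC50.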

[2] = Cellular Toxicity (caspase-3) SK-N-SH (AID 661);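 further: cells exposed to compound for 16 hours; 0% = DMSO basal and 100% = 10 µM staurosporine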
Method in brief: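 Cells were seeded and incubated 5 hr at 37 °C, dosed with compound over a concentration range for 16 hr, then given Caspase-Glo 3/7 reagent for 1 hr at room temperature before luminescence reading.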

[3] = Cellular Toxicity (caspase-3) H-4-II-E (AID 663); details: H-4-II-E rat hepatoma, scaled: DMSO 0%, 100 µM tamoxifen 100%; at 92.2 µM (top of the series);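 further: cells exposed to compound for 16 hr before readout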
Method in brief: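 Caspase 3/7 activation measured in H-4-II-E cells in complete culture medium after 16 hr treatment at 37 °C, using luciferase-coupled substrate readout; AC50 values come from Hill-equation fits of normalized concentration-response data.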

[4] = MultiTox-Fluor Cytotoxicity Assay - LYMP1-002 - Dead Cells (AID 960); further: nearly all actives have a fitted effect of over 60% in size; further: potency means the concentration at half of the fitted maximal effect
Method in brief: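 Cells were plated, rested 5 hr, then treated with compound dilution series for 16 hr at 37 C. After adding substrate reagent and 60 min at room temperature, dead-cell protease fluorescence gave concentration-response curves fitted by the Hill equation.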

[5] = Cell Viability - LYMP2-004 (AID 966);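 further: cells exposed to compound for 24 h; nearly all actives have a fitted effect of over 65% in size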; further: potency means the concentration at half of the fitted maximal effect
Method in brief: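 qHTS cytotoxicity: human lymphoblastoid line, 24 hr compound treatment, 37 C, complete medium. Viability read as cellular ATP via luciferase luminescence; tetraoctylammonium bromide served as positive control.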

[6] = Cell Viability - LYMP2-013 (AID 970);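 further: cells exposed to compound for 24 h at 37 °C; nearly all actives have a fitted effect of over 55% in size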; further: potency means the concentration at half of the fitted maximal effect
Method in brief: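 Cytotoxicity is scored as a concentration-dependent drop in intracellular ATP in human lymphoblastoid cells after 24 hr compound exposure at 37 C. ATP is quantified by luciferase luminescence, and AC50 values come from Hill-equation modeling.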

[7] = Cell Viability - LYMP2-006 (AID 978);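 further: cells exposed to compound for 24 hours; nearly all actives have a fitted effect of over 60% in size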; further: potency means the concentration at half of the fitted maximal effect
Method in brief: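 In this cytotoxicity screen, the human lymphoblastoid line grew in complete medium with test compounds for 24 hr at 37 C. Cellular ATP served as the viability signal.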

[8] = Cell Viability - LYMP2-010 (AID 981);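 further: cells exposed to compound for 24 hours at 37 °C; nearly all actives have a fitted effect of over 55% in size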; further: potency means the concentration at half of the fitted maximal effect
Method in brief: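 Steps: seed 2500 LYMP2-010 cells per well; incubate 5 hr at 37 C; add compound; incubate 24 hr at 37 C; add CellTiter-Glo, wait 30 min at room temperature; read luminescence. Concentration-response fitted to Hill equation for AC50.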

[9] = Cell Viability - LYMP2-014 (AID 983);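 further: cells exposed to compound for 24 h at 37 °C; nearly all actives have a fitted effect of over 50% in size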; further: potency means the concentration at half of the fitted maximal effect
Method in brief: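 Cells are plated at 2500/well and left 5 hr at 37 C. Compounds are added across a concentration range and incubated 24 hr at 37 C in complete medium. CellTiter-Glo is added, and luminescence is read after 30 min at room temperature.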

[10] = Cell Viability - LYMP2-022 (AID 987); further: nearly all actives have a fitted effect of over 55% in size; further: potency means the concentration at half of the fitted maximal effect
Method in brief: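 Cells were seeded at 2500 per well, rested 5 hr at 37 C, and treated with titrated compounds for 24 hr at 37 C. Cellular ATP was then quantified by luciferase luminescence, and AC50 values were derived from Hill-modelled concentration-response curves.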

[11] = Cell Viability - LYMP2-024 (AID 988); further: nearly all actives have a fitted effect of over 60% in size; further: potency means the concentration at half of the fitted maximal effect
Method in brief: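 qHTS cytotoxicity, human lymphoblastoid line, complete medium; 24 h cpd treatment, 37 C; CellTiter-Glo ATP luminescence readout; tetraoctylammonium bromide positive control; AC50 via Hill fit.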

[12] = qHTS assay for small molecule activators of the p53 signaling pathway (AID 651743; active means well fitted activation curve with a large enough effect in the signal ratio, not every such curve was filed as active; the % refers to the signal ratio; further: % of control where 0% means no effect); details: HCT-116 p53RE-bla, beta-lactamase FRET ratio, 16 h; activation: hits give high values
Method in brief: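 Agonist-mode quantitative HTS in HCT-116 cells carrying a p53-response-element beta-lactamase reporter; 16 h compound treatment at 37 C, then FRET substrate loading for 2 h at room temperature and fluorescence read.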

[13] = target: Nuclear receptor ROR-gamma (Homo sapiens) (UniProt P51449); test: qHTS assay for small molecule antagonists of the retinoid-related orphan receptor gamma (ROR-gamma) signaling pathway (AID 651802); further: nearly all actives have a fitted effect of over 60% in size; further: potency means the concentration at half of the fitted maximal effect
Method in brief: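 Steps: cells dispensed; compound or DMSO transferred by pin tool; doxycycline added to induce the ROR response element-driven luciferase; plates held 16hr at 37C; ONE-Glo added and luminescence measured.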

[14] = qHTS assay for small molecule agonists of the antioxidant response element (ARE) signaling pathway measured by Nrf2-dependant transcriptional activity (AID 720636; active means well fitted curve in the direction sought with a large enough effect in the repeat runs; an effect the other way counts as inactive or inconclusive; further: potency means the concentration at half of the fitted maximal effect;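 on activation: HepG2 cells with an ARE-driven luciferase reporter; % of control where 0% means no effect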)
Method in brief: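 Attachment 6 hr at 37 C, then compound versus DMSO vehicle for 16 hr in ARE-luc HepG2 cells (1% dialyzed FBS); luminescence recorded 30 min after ONE-Glo addition at room temperature.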

[15] = qHTS assay for cell viability of HEK293 cells (AID 743288); details: ATP luminescence (CellTiter-Glo), 18 h; max response: hits give low values; further: nearly all actives have a fitted effect of over 50% in size; further: potency means the concentration at half of the fitted maximal effect; on max response: on the % scale 0 is the no-effect control and ±100 the full control effect
Method in brief: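 HEK293, 18 h, 37 C, ATP luminescence. Cells at 2,000/well were allowed at least 5 h to settle before dosing; CellTiter-Glo developed 30 min at RT.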

[16] = target: Cytochrome P450 3A4 (Homo sapiens) (UniProt P08684); test: qHTS Assay for Inhibitors and Substrates of Cytochrome P450 3A4 (AID 884); further: nearly all actives have a fitted effect of over 50% in size; further: potency means the concentration at half of the fitted maximal effect
Method in brief: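 Luminescent readout of luciferin produced by CYP3A4 (20 nM) dealkylation of Luciferin-PPXE, 25 uM (its KM). NADPH-driven reaction ran 60 min at RT after 10 min compound preincubation; data scaled to 57 uM ketoconazole as 100% inhibition.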

Nuclear receptor ROR-gamma (Homo sapiens), sequence (P51449 whole entry, looked up): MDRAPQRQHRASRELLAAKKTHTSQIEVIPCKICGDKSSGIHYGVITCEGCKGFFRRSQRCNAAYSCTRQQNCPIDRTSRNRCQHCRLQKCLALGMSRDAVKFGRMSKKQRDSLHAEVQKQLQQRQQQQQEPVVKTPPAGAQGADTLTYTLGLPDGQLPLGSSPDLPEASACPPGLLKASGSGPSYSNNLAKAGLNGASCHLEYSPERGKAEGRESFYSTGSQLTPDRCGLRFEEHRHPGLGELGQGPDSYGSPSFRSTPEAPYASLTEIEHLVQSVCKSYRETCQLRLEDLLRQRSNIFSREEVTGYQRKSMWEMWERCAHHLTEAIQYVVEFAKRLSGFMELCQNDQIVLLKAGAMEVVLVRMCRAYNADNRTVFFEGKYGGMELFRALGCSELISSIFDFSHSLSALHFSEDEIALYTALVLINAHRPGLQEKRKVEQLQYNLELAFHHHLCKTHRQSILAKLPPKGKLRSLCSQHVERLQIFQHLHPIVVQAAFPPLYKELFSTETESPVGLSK
Cytochrome P450 3A4 (Homo sapiens), sequence (P08684 whole entry, looked up): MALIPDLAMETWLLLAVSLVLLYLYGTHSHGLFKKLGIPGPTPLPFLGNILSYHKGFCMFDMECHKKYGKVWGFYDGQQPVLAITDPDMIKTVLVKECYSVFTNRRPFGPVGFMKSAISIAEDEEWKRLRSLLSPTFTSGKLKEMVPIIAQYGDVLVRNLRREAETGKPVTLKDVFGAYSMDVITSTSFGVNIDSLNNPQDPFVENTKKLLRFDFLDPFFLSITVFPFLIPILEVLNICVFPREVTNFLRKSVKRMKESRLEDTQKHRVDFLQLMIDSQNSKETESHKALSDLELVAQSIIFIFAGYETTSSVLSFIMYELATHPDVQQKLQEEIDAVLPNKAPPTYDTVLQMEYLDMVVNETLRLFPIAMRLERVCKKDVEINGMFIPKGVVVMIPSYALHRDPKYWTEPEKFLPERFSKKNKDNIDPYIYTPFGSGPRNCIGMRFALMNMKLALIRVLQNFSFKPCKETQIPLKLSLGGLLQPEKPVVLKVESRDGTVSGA

Nc1ccccc1C(=O)OCCc1ccccc1
inactive: Potency [1] > 92 µM | outcome [2] | caspase-3 activation [3] -2.95% | Potency [4] | Potency [5] | Potency [6] | Potency [7] | Potency [8] | Potency [9] | Potency [10] | Potency [11] | activation [12] -0.792% | Potency [13]

Cc1ccc2ccccc2c1C
inactive: Potency [1] > 92 µM | Potency [14] | max response [15] 5.03%

CCCCCCCCn1sccc1=O
active: Potency [16] 12.6 µM | Potency [4] 5.01 µM | Potency [5] 3.98 µM | Potency [6] 15.8 µM | Potency [7] 7.94 µM | Potency [8] 2.51 µM | Potency [9] 10 µM | Potency [10] 2.51 µM | Potency [11] 2.51 µM | Potency [13] 11.9 µM
inactive: outcome [2] | caspase-3 activation [3] -3.17% | activation [12] -5.11%

CN(C)c1ccc(N=O)cc1
active: Potency [4] 3.16 µM | Potency [5] 0.794 µM | Potency [6] 1.58 µM | Potency [7] 2 µM | Potency [8] 0.631 µM | Potency [9] 2.51 µM | Potency [10] 0.631 µM | Potency [11] 0.501 µM | Potency [13] 7.5 µM | Potency [14] 26.6 µM | Potency [15] 39.8 µM
inactive: outcome [2] | caspase-3 activation [3] -1.57% | Potency [16] | activation [12] -1.31%

Oc1c(Cl)cc(Cl)cc1Cl
inactive: Potency [1] > 92 µM | activation [12] -6.01% and -1.45% | max response [15] -4.3% and -11%

[CH3][Hg][Cl]
active: Potency [1] 31.7 µM | Potency [5] 3.98 µM | Potency [6] 3.98 µM | Potency [7] 5.01 µM | Potency [8] 1.58 µM | Potency [9] 3.98 µM | Potency [10] 2.51 µM | Potency [11] 2 µM | Potency [13] 6.68 µM | Potency [15] 39.8 µM
inactive: outcome [2] | Potency [16]

OC(c1ccc(Cl)cc1)(c1ccc(Cl)cc1)C(Cl)(Cl)Cl
inactive: Potency [16] | Potency [5] | Potency [6] | Potency [7] | Potency [8] | Potency [9] | Potency [10] | Potency [11] | Potency [14] | max response [15] 0.684% and -14.8%

O=C(O)C1C(C(=O)O)C2(Cl)C(Cl)=C(Cl)C1(Cl)C2(Cl)Cl (stereo not given)
inactive: Potency [1] > 92 µM | outcome [2] | caspase-3 activation [3] -0.161% | Potency [16] | Potency [4] | Potency [5] | Potency [6] | Potency [7] | Potency [8] | Potency [9] | Potency [10] | Potency [11] | activation [12] -3.18% | Potency [13] | Potency [14] | max response [15] 0.0125%
